Bioassay records from PubChem.
Compounds with a hit are over-represented: about 19% of the library has one in this group of screens.
HT1080 IDH1KD tx: HT-1080 IDH1 knockdown cell toxicity (counter line); HT-1080 IDH1 knockdown viability, ATP luminescence, 48 h; Potency, µM (titrated, usually from 46.1 µM), for the others: at the top dose activity, negative = toxicity, most hits filed as cytotoxic; 360,000 tested, 2% active;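 note: potency is the fitted concentration of half-maximal effect; 0% = DMSO wells and -100% = cell-free medium wells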
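Luminescent ATP read-out (CellTiter-Glo, 10 min at room temperature) after 48 h compound exposure at 37 °C gave viability of IDH1-knockdown HT-1080 cells. Activity was normalised to DMSO and cell-free wells, then fitted as concentration-response curves.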
TDP1 cell noCPT: qHTS for Inhibitors of human tyrosyl-DNA phosphodiesterase 1 (TDP1): qHTS in cells in absence of CPT; 420,000 tested, 15% active; AID 686978, 2013; Potency, µM (highest dose often 46.2 µM), without a hit: at the highest dose activity change, negative = growth inhibition, hits mostly inhibitors; DT40 Tdp1-/- hTDP1 cells, no CPT, ATP luminescence, 48 h; note: potency is the fitted concentration of half-maximal effect; nearly all actives have a fitted effect of over 55% in size
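Cells were dispensed at 400 per well, compounds added by pin tool, plates incubated ≥48 hr at 37 °C, then CellTiter-Glo added for 30 min at room temperature before luminescence reading. Line: DT40 Tdp1-/- complemented with hTDP1; camptothecin omitted.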
DT40 TDP1 CPT: DT40-hTDP1 cell growth loss with CPT | chicken DT40 Tdp1-/-;hTDP1 cells + 20 nM CPT, ATP luminescence, 48 h | Potency, µM (highest dose often 46.2 µM), inactives show top-dose activity change, negative = growth inhibition, usual class: inhibitors | 420,000 tested, 12% active | AID 686979; note: potency is the fitted concentration of half-maximal effect; nearly all actives have a fitted effect of over 55% in size
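Chicken DT40 Tdp1-/- cells stably complemented with human TDP1 were seeded at 400 cells/well in medium containing 20 nM camptothecin, exposed to pin-transferred compounds, and grown at 37 °C for at least 48 hr. Viability was read as ATP luminescence.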
HT1080-NT tox: kills 2HG-producing HT-1080-NT fibrosarcoma cells | HT-1080-NT fibrosarcoma viability, CellTiter-Glo ATP luminescence, 48 h | Potency, µM (titrated, usually from 46.1 µM), for inactives: at the top dose activity, negative = less viability, most hits filed as cytotoxic | 360,000 tested, 1.6% active;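 note: NT is the 2HG producing partner of a matched IDH1 knockdown line; potency is the fitted concentration of half-maximal effect; 0% = DMSO-treated cells and -100% = media-only wells without cells; nearly all actives have a fitted effect of over 55% in size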
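A 48-hour cytotoxicity screen used HT-1080-NT cells plated 2 hours before compound delivery. ATP-based CellTiter-Glo luminescence measured viability, normalized to DMSO and no-cell controls.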
IL-1B inflam inh: inhibitors of inflammasome signaling (IL-1 beta secretion) | THP-1 LPS/ATP IL-1B secretion, AlphaLISA, 16 h; stronger effect = lower value | activity change, % at 57.5 µM | 360,000 tested, 4.7% active; in the data active = activity change below about -50%; inconclusive = mostly about -30% to -49%
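Secreted IL-1B measured by AlphaLISA bead assay after 16 h compound exposure of THP-1 cells; compounds (final up to 57.5 uM) added 1 h before LPS (250 ng/mL) and ATP (1.25 mM) stimulation; lower signal means less secretion.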
The depositor's hits bear a star; [ ] = another dose, or the depositor's remark. Unless noted, calls come from the whole dose curve; as a rule, active = well fitted curve in the direction sought with a large enough effect; inconclusive = small, poorly fitted or top-dose-only effect, or another doubt; inactive = no such curve, though single readings can be large; an effect the other way counts as inactive or inconclusive. Unless noted, % is set by controls: 0 for no effect and ±100 for the full control effect.

How did Cc1ccc(-n2cnc3cc(C(=O)NCc4ccccc4Cl)ccc32)c(C)c1 do in these assays?
TDP1 cell noCPT: 23µM*; DT40 TDP1 CPT: 23µM*

What do the screens show for `N#Cc1c(N)c(C(=O)c2ccc(Br)cc2)n2c1CCC2`?
HT1080 IDH1KD tx: -6%; TDP1 cell noCPT: inconclusive; DT40 TDP1 CPT: -22%; HT1080-NT tox: -4%; IL-1B inflam inh: -10

What do the screens show for `COC(=O)c1ccc(NC(=S)NC(=O)c2c(-c3ccccc3)noc2C)cc1`?
HT1080 IDH1KD tx: 1%; TDP1 cell noCPT: -4%; DT40 TDP1 CPT: 14%; HT1080-NT tox: -6%; IL-1B inflam inh: 4

How did O=C(Nc1ccccc1)C1=C[C@H](c2ccc3c(c2)OCO3)C[C@H](OCCCCO)O1 do in these assays?
HT1080 IDH1KD tx: 7%; TDP1 cell noCPT: inconclusive; DT40 TDP1 CPT: 26µM*; HT1080-NT tox: 22%; IL-1B inflam inh: -15

Results for Cc1ccc(NS(=O)(=O)c2ccc3c(c2)N(C)CCO3)cc1 ?
HT1080 IDH1KD tx: -9%; TDP1 cell noCPT: inconclusive; DT40 TDP1 CPT: inconclusive; HT1080-NT tox: 3%; IL-1B inflam inh: 64

How did Cc1[nH]c2ccccc2c1/C=C/c1nc2ccccc2c(=O)[nH]1 do in these assays?
HT1080 IDH1KD tx: 16µM*; TDP1 cell noCPT: 10µM*; DT40 TDP1 CPT: inconclusive; HT1080-NT tox: inconclusive; IL-1B inflam inh: -103*

Results for CN(CC(=O)Nc1cccc(F)c1)C(=O)c1ccccc1OCCOc1ccccc1 ?
HT1080 IDH1KD tx: -4%; TDP1 cell noCPT: inconclusive; DT40 TDP1 CPT: inconclusive; HT1080-NT tox: 0%; IL-1B inflam inh: inconclusive

Results for Cc1ccc(OCC(=O)Nc2ccc3c(c2)nc(CCN2CCCC2)n3C)cc1 ?
HT1080 IDH1KD tx: -10%; TDP1 cell noCPT: inconclusive; DT40 TDP1 CPT: -85%; HT1080-NT tox: -7%; IL-1B inflam inh: -14

How did COc1ccc(CN(C)C(=O)c2ccccc2Sc2ccccc2C#N)c(OC)c1 do in these assays?
HT1080 IDH1KD tx: -15%; TDP1 cell noCPT: 23µM*; DT40 TDP1 CPT: 23µM*; HT1080-NT tox: -6%; IL-1B inflam inh: inconclusive

How did COc1ccc(NS(=O)(=O)c2c(F)cc(F)c(Cl)c2F)cc1S(=O)(=O)N1CCCCC1 do in these assays?
HT1080 IDH1KD tx: -3%; TDP1 cell noCPT: -4%; DT40 TDP1 CPT: 2%; HT1080-NT tox: -7%; IL-1B inflam inh: -53*

How did CCn1nc(C(=O)Nc2cc(Cl)ccc2-n2cncn2)c2ccccc2c1=O do in these assays?
HT1080 IDH1KD tx: 14%; TDP1 cell noCPT: -9%; DT40 TDP1 CPT: 3%; HT1080-NT tox: 9%; IL-1B inflam inh: 6

How did CC1CCN(S(=O)(=O)c2ccc(Cl)cc2Br)CC1 do in these assays?
HT1080 IDH1KD tx: -2%; TDP1 cell noCPT: -26%; DT40 TDP1 CPT: 2%; HT1080-NT tox: -1%; IL-1B inflam inh: 7

Results for O=[N+]([O-])c1ccc(C(=S)N2CCN(c3ccc(F)cc3)CC2)cc1 ?
HT1080 IDH1KD tx: -2%; TDP1 cell noCPT: inconclusive; DT40 TDP1 CPT: inconclusive; HT1080-NT tox: 1%; IL-1B inflam inh: inconclusive

How did Cc1ccccc1C1(CC(=O)N2CCCC(C)C2)CC(=O)N(Cc2cccnc2)C1=O (stereo not given) do in these assays?
TDP1 cell noCPT: -28%; DT40 TDP1 CPT: 19%[9.04 µM]

Results for c1ccc(CNCCC(Cc2ccccc2)c2ccco2)cc1 (stereo not given) ?
HT1080 IDH1KD tx: 16µM*; TDP1 cell noCPT: 16µM*; DT40 TDP1 CPT: inconclusive; HT1080-NT tox: 16µM*; IL-1B inflam inh: -80*

How did O=C(NCc1ccccc1F)C1CCN(Cc2cc3ccccc3n2Cc2cccc(Cl)c2)CC1 do in these assays?
TDP1 cell noCPT: 23µM*; DT40 TDP1 CPT: inconclusive

Results for C[C@@H]1CN([C@@H](C)CO)C(=O)c2cc(NC(=O)Nc3cccc4ccccc34)ccc2O[C@@H](C)CCCCO[C@H]1CN(C)C(=O)c1ccccc1 ?
HT1080 IDH1KD tx: -3%; TDP1 cell noCPT: 21µM*; DT40 TDP1 CPT: inconclusive; HT1080-NT tox: 5%; IL-1B inflam inh: 37

Results for CCN1CCN(C(c2ccccc2)c2sc3nc(-c4ccco4)nn3c2O)CC1 (stereo not given) ?
TDP1 cell noCPT: -5%; DT40 TDP1 CPT: -2%

What do the screens show for `COCC(=O)Nc1cc(C(=O)N2CCCC(C(C)=O)C2)cc2nc(-c3ccccc3)n(C)c12` (stereo not given)?
TDP1 cell noCPT: 1%; DT40 TDP1 CPT: 5%

What do the screens show for `CCOc1ccc2nc(NC(=O)CSC3=NCCS3)sc2c1`?
HT1080 IDH1KD tx: -7%; TDP1 cell noCPT: inconclusive; DT40 TDP1 CPT: 23µM*; HT1080-NT tox: -6%; IL-1B inflam inh: -92*

Results for COc1cccc(NC(=S)NNC(=O)c2c([N+](=O)[O-])c(C)nn2C)c1 ?
HT1080 IDH1KD tx: 7.9µM*; TDP1 cell noCPT: inconclusive; DT40 TDP1 CPT: inconclusive; HT1080-NT tox: inconclusive; IL-1B inflam inh: -10

Results for CC1=C(C(=O)N(C)C)CC(CC(=O)NCC2CCCCC2)C(=O)N1Cc1ccc(C(C)(C)C)cc1 (stereo not given) ?
HT1080 IDH1KD tx: -9%; TDP1 cell noCPT: 16µM*; DT40 TDP1 CPT: inconclusive; HT1080-NT tox: -17%; IL-1B inflam inh: -22

What do the screens show for `Cc1c(-c2ccccc2)cnc2c(C)cccc12`?
HT1080 IDH1KD tx: 9%; TDP1 cell noCPT: inconclusive; DT40 TDP1 CPT: -4%; HT1080-NT tox: 14%; IL-1B inflam inh: 0

What do the screens show for `COCCSc1ccccc1C(=O)Nc1ccc([N+](=O)[O-])cc1OC`?
HT1080 IDH1KD tx: -2%; TDP1 cell noCPT: 23µM*; DT40 TDP1 CPT: inconclusive; HT1080-NT tox: 0%; IL-1B inflam inh: -2

Results for Cc1ccc2nc(/C(C#N)=C/c3ccc(-c4ccccc4C(=O)O)o3)[nH]c2c1 ?
HT1080 IDH1KD tx: 24%; TDP1 cell noCPT: 4%; DT40 TDP1 CPT: -2%; HT1080-NT tox: -1%; IL-1B inflam inh: -8
